The values that follow come from PubChem BioAssay (NCI).

Compounds without any hit were thinned out: in the full panel of roughly 83,000, 20% have a hit.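 Single-concentration screen, 48 h exposure, 96-well plates. Endpoint: percent growth. Below 10 = active.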 Unmarked numbers belong to inactive results. Calls of active or inactive are those of the source.

The test system of the experiment is MDA-MB-468 breast. Briefly: NCI-60 one-dose screen, 48 h (100 = growth as untreated, 0 = no growth, -100 = all killed). The following applies: 10 µM unless noted.
In the case of `Oc1c(C(Nc2ccccn2)c2cccc(Oc3ccccc3)c2)ccc2cccnc12` (stereo unspecified), the growth is -79.2% (active).

For `C[Si](C)(C)Cc1ccccc1`, the growth is 104%. For `COc1ccc(Cn2nc(-c3ccccc3)c3c2CCc2cnoc2-3)cc1`, the growth is 43.1%. Then `COc1ccccc1Cn1cc2c(c1)-c1oncc1CC2`, with 6.66% (active).

In the case of `CC1OC(O[C@@H]2C(O)C(CO)OC(O[C@H]3COC(O[C@H]4CC[C@]5(C)[C@H]6CC[C@]78OC[C@@]9(CC[C@](C)(C=O)C[C@H]97)[C@H](O)C[C@@]8(C)[C@]6(C)CC[C@H]5C4(C)C)[C@@H](OC4OC(CO)[C@@H](O)[C@@H](O)[C@@H]4O)[C@@H]3O)[C@H]2OC2OC[C@@H](O)[C@@H](O)[C@@H]2O)[C@@H](O)[C@@H](O)[C@H]1O` (stereo partly specified), the growth was 34.5%. Under `Cc1ccc2[nH]c(=S)n(-c3ccc(S(=O)(=O)Nc4ccc(Cl)nn4)cc3)c(=O)c2c1` stands 107%. Under `Clc1ccc(-c2ccc(CNCC3CCNCC3)o2)c(-c2ccccc2)c1` stands -79.1% (active); under `Cn1ccnc1C(=O)/C=C/c1ccc(CC(=O)Nc2cc(F)c(F)c(F)c2)cc1`, -23.4% (active); under `Fc1ccc2nc(-c3nc(-c4ccccc4)n4ccccc34)[nH]c2c1`, -68.1% (active). Then `Cc1cc(NS(=O)(=O)c2ccc(-c3cnc(C4CC4)o3)cc2)ccc1I`, with 3.98% (active); and `c1ccc(C(c2nc3ncncc3[nH]2)N2CSc3nc4ccccc4n3C2)cc1` (stereo unspecified), with 94.8%; and `Cc1cc(=O)oc2c1ccc1oc(C(=O)c3ccccc3)c(C)c12`, with 76.1%. For `COc1ccc(C(C)=O)cc1N1C(=O)C2C(C1=O)C1(c3ccccc3)C(=O)C2(c2ccccc2)C(c2ccc(C)cc2)=C1c1ccc(C)cc1` (stereo unspecified), the growth is 13.9%. Then `Cc1ccc(NC(=O)NC(=O)CSc2nc3ccccc3nc2C)cc1`, with 19.6%; and `COc1cc(/C=C2\CN(C(=O)OC(C)(C)C)C/C(=C\c3ccc(O)c(OC)c3)C2=O)ccc1O`, with 99.9%.

Take `OCC(O)COc1ccc(Cl)cc1Cl` (stereo unspecified): the growth was 111%. Under `CCOC(=O)/C(C#N)=C\Nc1ccc2ncnc(Nc3ccc(Cl)cc3Cl)c2c1` stands 56.4%; under `COC(=O)[C@]12CC[C@@H](C)[C@H](C)[C@@H]1C1=CC[C@@H]3[C@@]4(C)C(c5ncon5)=C[C@@](C)(CO)C4=CC[C@@]3(C)[C@]1(C)CC2`, -28.9% (active). Then `OCCN1CCN(c2nc(Nc3ccc(-c4nc5ccccc5[nH]4)cc3)c3cn[nH]c3n2)CC1`, with -82.3% (active).

As for `COc1ccc(-c2nc3sccn3c2-c2ccnc(NCCCNS(=O)(=O)c3ccc(C)cc3)n2)cc1`, the growth was 37.9%. Then `C#C[C@]1(O)CC[C@H]2[C@@H]3CC=C4c5sc(Nc6ccccc6)nc5CC[C@]4(C)[C@H]3CC[C@@]21C`, with 7.27% (active); and `Cn1cc(-c2nc(-c3c[nH]c4ncccc34)cs2)c2cc(Br)ccc21`, with 5.22% (active); and `CCCCCCn1c(-c2ccc(C(=O)O/N=C(\N)c3ccc(OC)cc3)cc2)nc(-c2ccccc2)c1-c1ccccc1`, with -6.91% (active).

Turning to `COc1cc(/C=C/C(=O)Nc2cccnc2Nc2cc(OC)c(OC)c(OC)c2)cc(OC)c1OC`, the growth is 99.8%. Under `COc1cccc(C2C3=C(COC3=O)N(CCO)c3cc(OC)ccc32)c1` (stereo unspecified) stands -13.2% (active); under `Cc1ccc(-c2cc3nc(C(Cl)Cl)nc(-c4ccccc4C)n3n2)cc1`, 49.8%.
